Assay results published in PubChem BioAssay (EPA / NIEHS).
Where “and” joins values, the source holds several entries; their conditions need not be identical. Equal values may be shown once. Results filed as inconclusive are left out. A structure can be active in one record and inactive in another. Calls of active or inactive are those of the source. The calls were made as follows: active = hit-call score of the fitted dose curve at least 0.9, where 1 is the maximum; inconclusive = response in the unintended direction; inactive = score below 0.9.

What was measured:
[1] = TOX21_p53_BLA_p2_viability: Viability Assessment in the Tox21 HCT-116 p53 Agonism Beta-lactamase Assay, Phase 2 (AID 2283591);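 also: actives lower the ATP signal meaning cytotoxicity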
Summary of the method: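 HCT-116 p53-bla cells (4000/well) rested 5 h at 37C, then received compounds in DMSO (217-fold dilution) for 16 h at 37C, 5% CO2. After the CCF4 read, CellTiter-Glo was added; ATP luminescence was read after 30 min at room temperature.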

[2] = biological target: Cellular tumor antigen p53 (Homo sapiens) (UniProt P04637); assay: TOX21_p53_BLA_p2_ratio: Tox21 HCT-116 p53 Agonism Beta-lactamase Assay, Ratio, Phase 2 (AID 2283592)
Chain of Cellular tumor antigen p53 (Homo sapiens) (P04637 whole entry, looked up): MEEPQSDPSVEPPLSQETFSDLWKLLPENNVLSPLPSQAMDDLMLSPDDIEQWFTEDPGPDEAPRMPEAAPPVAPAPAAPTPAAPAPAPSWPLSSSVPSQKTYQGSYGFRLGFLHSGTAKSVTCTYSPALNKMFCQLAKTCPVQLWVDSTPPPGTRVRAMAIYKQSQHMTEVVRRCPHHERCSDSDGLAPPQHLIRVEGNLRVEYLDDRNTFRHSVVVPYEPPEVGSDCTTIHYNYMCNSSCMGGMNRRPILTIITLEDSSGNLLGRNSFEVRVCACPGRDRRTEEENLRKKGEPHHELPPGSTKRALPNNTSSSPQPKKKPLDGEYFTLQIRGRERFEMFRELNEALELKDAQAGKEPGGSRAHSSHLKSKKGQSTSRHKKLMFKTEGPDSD
Summary of the method: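 First, HCT116 reporter cells settle for 5 h at 37C. Next, DMSO compound solutions are pinned in (217-fold dilution) and left 16 h. Finally, CCF4-AM substrate is loaded 2 h at room temperature and the 460/530 nm ratio read.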

[3] = TOX21_p53_BLA_p3_viability: Viability Assessment in the Tox21 HCT-116 p53 Agonism Beta-lactamase Assay, Phase 3 (AID 2283593);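 also: cells exposed to compound for 16 h before reading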
Summary of the method: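 HCT-116 cells (4000/well) rested 5 h at 37C, then got DMSO compounds by pin tool (217-fold dilution) for 16 h at 37C, 5% CO2. After the bla read, CellTiter-Glo was added and luminescence read at 30 min, room temperature.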

[4] = biological target: Cellular tumor antigen p53 (Homo sapiens) (UniProt P04637); assay: TOX21_p53_BLA_p3_ratio: Tox21 HCT-116 p53 Agonism Beta-lactamase Assay, Ratio, Phase 3 (AID 2283596)
Summary of the method: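 Cells were seeded at 4000/well, rested 5 h at 37C, then dosed with DMSO compound solutions (217-fold dilution) for 16 h. CCF4-AM substrate was loaded for 2 h at room temperature, and the 460/530 nm emission ratio was fitted for gain of signal versus DMSO.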

[5] = TOX21_p53_BLA_p4_viability: Viability Assessment in the Tox21 HCT-116 p53 Agonism Beta-lactamase Assay, Phase 4 (AID 2283597);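 also: hits lower the luminescence signal meaning cytotoxicity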
Summary of the method: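 4000 HCT116 cells per well; 5 h attachment; compounds from DMSO, 217-fold dilution; 16 h at 37C. Then CCF4-AM, 2 h RT, followed by CellTiter-Glo, 30 min RT, luminescence. Decrease = cytotoxicity.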

[6] = biological target: Cellular tumor antigen p53 (Homo sapiens) (UniProt P04637); assay: TOX21_p53_BLA_p5_ratio: Tox21 HCT-116 p53 Agonism Beta-lactamase Assay, Ratio, Phase 5 (AID 2283599)
Summary of the method: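 HCT-116 cells carrying a p53-inducible beta-lactamase reporter were seeded at 4000 cells/well and dosed after 5 h with compound in DMSO (217-fold dilution). After 16 h at 37C, CCF4-AM substrate was added for 2 h, and the 460/530 nm emission ratio was scored as gain-of-signal versus DMSO.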

[7] = TOX21_p53_BLA_p5_viability: Viability Assessment in the Tox21 HCT-116 p53 Agonism Beta-lactamase Assay, Phase 5 (AID 2283600)
Summary of the method: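 Decreased CellTiter-Glo luminescence denotes lost viability. Exposure: 16 h at 37C, 5% CO2, with compounds from DMSO stocks diluted 217-fold in wells of 4000 cells.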

[8] = biological target: Cellular tumor antigen p53 (Homo sapiens) (UniProt P04637); assay: TOX21_p53_BLA_p4_ratio: Tox21 HCT-116 p53 Agonism Beta-lactamase Assay, Ratio, Phase 4 (AID 2283601)
Summary of the method: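 HCT116 cells carrying an inducible beta-lactamase reporter were plated at 4000 cells/well, rested 5 h, then exposed to compounds in DMSO (217-fold dilution) for 16 h at 37C. CCF4-AM substrate was loaded 2 h at room temperature; 460/530 nm emission ratio scored gain-of-signal versus DMSO.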

## CCCCCCCCCC(=O)NO
[1]
  outcome: inactive
[2]
  AC50: 23.1 µM (active)
  outcome: inactive
[3]
  outcome: inactive
[4]
  outcome: inactive
[5]
  outcome: inactive
[6]
  outcome: inactive
[7]
  outcome: inactive
[8]
  AC50: 24.3 µM (active)
  outcome: inactive

## Oc1cccc(-c2c3nc(c(-c4cccc(O)c4)c4ccc([nH]4)c(-c4cccc(O)c4)c4nc(c(-c5cccc(O)c5)c5ccc2[nH]5)CC4)C=C3)c1
[1]
  AC50: 20.2 µM (active) and 17.5 µM (active)
[2]
  AC50: 26.1 µM (active) and 33.8 µM (active)
[3]
  AC50: 35.7 µM (active)
  outcome: inactive
[4]
  AC50: 37.4 µM (active)
  outcome: inactive
[5]
  AC50: 17 µM (active) and 33.2 µM (active)
[6]
  AC50: 37.1 µM (active) and 38.3 µM (active)
[7]
  AC50: 42.9 µM (active)
  outcome: inactive
[8]
  AC50: 24.5 µM (active) and 36.4 µM (active)

## COC(=O)C1=C(C)NC(C)=C(C(=O)OC)C1c1ccccc1[N+](=O)[O-]
[1]
  outcome: inactive
[2]
  outcome: inactive
[3]
  AC50: 38.3 µM (active)
  outcome: inactive
[4]
  outcome: inactive
[5]
  outcome: inactive
[6]
  outcome: inactive
[7]
  outcome: inactive
[8]
  outcome: inactive

## CSc1ccc2c(c1)N(CCC1CCCCN1C)c1ccccc1S2 (centres undefined)
[1]
  AC50: 37 µM (active) and 75.4 µM (active)
[2]
  AC50: 43.6 µM (active) and 79 µM (active)
[3]
  AC50: 73 µM (active)
  outcome: inactive
[4]
  outcome: inactive
[5]
  AC50: 35.8 µM (active) and 59.3 µM (active)
[6]
  AC50: 43.3 µM (active) and 86 µM (active)
[7]
  AC50: 43.8 µM (active) and 85.2 µM (active)
[8]
  AC50: 43.4 µM (active) and 82.3 µM (active)

## O=C(O)c1ccc(S(=O)(=O)N(Cl)Cl)cc1
[1]
  outcome: inactive
[2]
  AC50: 64.5 µM (active)
  outcome: inactive
[3]
  outcome: inactive
[4]
  outcome: inactive
[5]
  outcome: inactive
[6]
  outcome: inactive
[7]
  outcome: inactive
[8]
  outcome: inactive

## CC(=O)Oc1ccc(C(c2ccc(OC(C)=O)cc2)c2ccccn2)cc1
[1]
  outcome: inactive
[2]
  AC50: 11.4 µM (active) and 2.16 µM (active)
[3]
  outcome: inactive
[4]
  AC50: 1.55 µM (active) and 3.98 µM (active)
[5]
  AC50: 1.4 µM (active) and 2.68 µM (active)
[6]
  AC50: 1.18 µM (active)
  outcome: inactive
[7]
  outcome: inactive
[8]
  AC50: 5.22 µM (active)
  outcome: inactive

## CCOC(=O)c1ccc(OCCN2C[C@H](O)[C@@H](O)[C@H](O)[C@H]2CO)cc1
[1]
  outcome: inactive
[2]
  outcome: inactive
[3]
  outcome: inactive

## COc1cc(/C=C/C(=O)O[C@H]2CC[C@]34C[C@]35CC[C@]3(C)[C@@H]([C@H](C)CCC=C(C)C)CC[C@@]3(C)[C@@H]5CC[C@H]4C2(C)C)ccc1O
[1]
  outcome: inactive
[2]
  outcome: inactive
[3]
  AC50: 26.8 µM (active)
  outcome: inactive
[4]
  AC50: 23 µM (active)
  outcome: inactive
[5]
  outcome: inactive
[6]
  AC50: 13.3 µM (active)
  outcome: inactive
[7]
  outcome: inactive
[8]
  AC50: 6.07 µM (active)

## C[C@@H](O)[C@H]1C(=O)N2C(C(=O)O)=C(SCCN=CN)C[C@H]12
[1]
  outcome: inactive
[2]
  outcome: inactive
[3]
  outcome: inactive
[4]
  outcome: inactive
[5]
  outcome: inactive
[6]
  outcome: inactive

## CCOc1cccc(N)c1
[1]
  outcome: inactive
[2]
  outcome: inactive
[3]
  outcome: inactive

## Cc1cc(C)c(N=Nc2c(O)c(S(=O)(=O)O)cc3cc(S(=O)(=O)O)ccc23)cc1C
[1]
  outcome: inactive
[2]
  outcome: inactive
[3]
  outcome: inactive
[4]
  outcome: inactive
[5]
  outcome: inactive
[6]
  outcome: inactive
[7]
  outcome: inactive

## CC(C)[C@H](N)C(=O)OCCOCn1cnc2c(=O)[nH]c(N)nc21
[1]
  outcome: inactive
[2]
  outcome: inactive
[3]
  outcome: inactive
[4]
  outcome: inactive
[5]
  outcome: inactive

## NNCCc1ccccc1
[1]
  outcome: inactive
[2]
  outcome: inactive
[3]
  outcome: inactive
[4]
  outcome: inactive
[5]
  AC50: 74.1 µM (active)
  outcome: inactive
[6]
  outcome: inactive
[7]
  outcome: inactive
[8]
  outcome: inactive

## CCc1nn(CCCN2CCN(c3cccc(Cl)c3)CC2)c(=O)n1CCOc1ccccc1
[1]
  outcome: inactive
[2]
  outcome: inactive
[3]
  AC50: 18.9 µM (active)
  outcome: inactive
[4]
  outcome: inactive
[5]
  AC50: 23 µM (active) and 14.9 µM (active)
[7]
  outcome: inactive
[8]
  outcome: inactive

## CC(=O)Nc1ccccc1C
[1]
  outcome: inactive
[2]
  outcome: inactive
[3]
  outcome: inactive
[4]
  outcome: inactive
[5]
  outcome: inactive
[6]
  outcome: inactive

## Cc1c(C)c2c(c(C)c1OC(=O)CCC(=O)O)CC[C@@](C)(CCC[C@H](C)CCC[C@H](C)CCCC(C)C)O2
[1]
  outcome: inactive
[2]
  outcome: inactive
[3]
  AC50: 46.5 µM (active) and 41.2 µM (active)
[4]
  AC50: 67.7 µM (active)
  outcome: inactive
[5]
  outcome: inactive
[6]
  outcome: inactive
[7]
  outcome: inactive
[8]
  outcome: inactive

## CC1=CC[C@H](CC=O)C1(C)C
[1]
  outcome: inactive
[2]
  outcome: inactive
[3]
  outcome: inactive
[4]
  outcome: inactive
[5]
  outcome: inactive
[6]
  outcome: inactive

## Nc1cc(S(=O)(=O)O)ccc1S(=O)(=O)O
[1]
  outcome: inactive
[2]
  outcome: inactive
[3]
  outcome: inactive

## CC(CNC1CCCCC1)OC(=O)c1ccccc1 (centres undefined)
[1]
  outcome: inactive
[2]
  outcome: inactive
[3]
  outcome: inactive
[4]
  outcome: inactive
[5]
  outcome: inactive
[6]
  outcome: inactive
[7]
  outcome: inactive

## COC(=O)[C@H]1[C@H]2C[C@@H]3c4[nH]c5ccccc5c4CCN3C[C@H]2C[C@@H](OC(=O)c2cc(OC)c(OC)c(OC)c2)[C@@H]1OC
[1]
  outcome: inactive
[2]
  outcome: inactive
[3]
  outcome: inactive
[4]
  outcome: inactive
[5]
  AC50: 6.8 µM (active)
  outcome: inactive
[6]
  outcome: inactive
[7]
  outcome: inactive
[8]
  AC50: 15.7 µM (active)
  outcome: inactive

## C[N+]1(CC2COC(c3ccccc3)(c3ccccc3)O2)CCCCC1 (centres undefined)
[1]
  outcome: inactive
[2]
  outcome: inactive
[3]
  outcome: inactive
[4]
  outcome: inactive
[5]
  outcome: inactive

## CC=CC(=O)CCCC
[1]
  outcome: inactive
[2]
  outcome: inactive
[3]
  outcome: inactive
[4]
  outcome: inactive
[5]
  outcome: inactive

## Cc1cccc2cccnc12
[1]
  outcome: inactive
[2]
  outcome: inactive
[3]
  outcome: inactive
[4]
  outcome: inactive
[5]
  outcome: inactive

## CO[C@H]1C[C@@H]2CC[C@@H](C)[C@@](O)(O2)C(=O)C(=O)N2CCCC[C@H]2C(=O)O[C@H]([C@H](C)C[C@@H]2CC[C@@H](O)[C@H](OC)C2)CC(=O)[C@H](C)/C=C(\C)[C@@H](O)[C@@H](OC)C(=O)[C@H](C)C[C@H](C)\C=C/C=C/C=C/1C
[1]
  AC50: 18.1 µM (active) and 20.6 µM (active)
[2]
  AC50: 29.7 µM (active)
  outcome: inactive
[3]
  AC50: 33.3 µM (active) and 22.4 µM (active)
[4]
  AC50: 41 µM (active) and 40.8 µM (active)
[5]
  AC50: 17.5 µM (active) and 17.7 µM (active)
[6]
  AC50: 35.1 µM (active) and 34.8 µM (active)
[7]
  AC50: 23.7 µM (active) and 23.9 µM (active)
[8]
  AC50: 21.7 µM (active) and 20.8 µM (active)

## Nc1cc(S(=O)(=O)O)ccc1O
[1]
  outcome: inactive
[2]
  outcome: inactive
[3]
  outcome: inactive
[4]
  outcome: inactive
[5]
  outcome: inactive
[6]
  outcome: inactive

## CCC[C@@H]1C[C@@H](C(=O)N[C@@H]([C@H]2O[C@H](SC)[C@H](O)[C@@H](O)[C@H]2O)[C@@H](C)O)N(C)C1
[1]
  outcome: inactive
[2]
  outcome: inactive
[3]
  outcome: inactive
[4]
  outcome: inactive

## Cc1cc(/C=C/c2ccc3cc(N(C)C)ccc3[n+]2C)c(C)n1-c1ccccc1
[1]
  AC50: 16.7 µM (active)
[2]
  AC50: 13.4 µM (active)
[3]
  outcome: inactive
[4]
  AC50: 16.1 µM (active)
[5]
  AC50: 16.6 µM (active)
[6]
  AC50: 15.8 µM (active)
[7]
  outcome: inactive
[8]
  AC50: 20.1 µM (active)

## O=C1[C@H]2CCCC[C@H]2C(=O)N1CCCCN1CCN(c2nsc3ccccc23)CC1
[1]
  outcome: inactive
[2]
  outcome: inactive
[3]
  outcome: inactive
[4]
  outcome: inactive
[5]
  outcome: inactive
[6]
  outcome: inactive
[7]
  outcome: inactive

## CCCCOCCOCCOCCCC
[1]
  outcome: inactive
[2]
  outcome: inactive
[3]
  outcome: inactive
[4]
  outcome: inactive
[5]
  outcome: inactive
[6]
  outcome: inactive
[7]
  outcome: inactive

## CC(S)C(=O)NCC(=O)O (centres undefined)
[1]
  outcome: inactive
[2]
  outcome: inactive
[3]
  outcome: inactive
[4]
  outcome: inactive
[5]
  outcome: inactive
[6]
  outcome: inactive
[7]
  outcome: inactive
